Screening data as filed in PubChem BioAssay.
KB-V1 cytotox = kills drug-selected multidrug resistant KB-V1 cells; KB-V1 MDR cells viability, CellTiter-Glo, 72 h; actives 3.4% (n = 400,000); Potency, µM (doses to about 46.1 µM), usual class: cytotoxic; further: nearly all actives have a fitted effect of over 60% in size
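KB-V1 MDR subline cells in DMEM (phenol-red free, 10% FBS) exposed to compounds in qHTS concentration series for 72 h at 37 degrees C. Viability read by CellTiter-Glo luminescence; concentration-effect curves fitted after normalization and correction.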
KCNH2 3.1 inh = inhibitors of human KCNH2 3.1 potassium channel isoform | activity change, % (tested at about 1.8 µM) | actives 0.95% (n = 340,000) | AID 720553 | U2OS KCNH2 3.1, thallium flux FluxOr; stronger effect = lower value;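 active means maximum activity change below -70%; inconclusive means maximum activity change from -70% to -50%; inactive means maximum activity change above -50%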;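 further: thallium influx rate constant from kinetic fluorescence after stimulation buffer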
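Thallium flux read-out: FluxOr dye with Red40 quencher in HBSS/HEPES, 45 min at RT. Rate constants from kinetic reads were normalized to positive and negative DMSO controls. Cells: U2OS virally expressing the 3.1 isoform.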
SW480 rerep = DNA re-replication induction in SW480 cells; AID 624297; SW480 DNA re-replication, Hoechst DNA content imaging, 48 h; actives 1.8% (n = 340,000); Potency, µM (highest dose often 46.1 µM), hits mostly activators; further: nearly all actives have a fitted effect of over 55% in size
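Image-based read-out: total Hoechst fluorescence of nuclei (405 nm excitation, 500-530 nm emission), with hits raising the fraction of high-intensity nuclei. SW480 colon cells incubated 48 hr with compounds at 37 C.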
MCF10A rerep = inducers of DNA re-replication in MCF 10A breast cells. MCF 10A DNA re-replication, Hoechst nuclear intensity, 48 h. Potency, µM (top dose mostly 46.1 µM), actives largely listed as activators. actives 2.9% (n = 350,000). AID 624296; further: nearly all actives have a fitted effect of over 50% in size
KB-3-1 cytotox = KB-3-1 parental cell cytotoxicity; actives 1.4% (n = 400,000); Potency, µM (titrated, usually from 46.1 µM), usual class: cytotoxic; KB-3-1 viability, CellTiter-Glo ATP luminescence, 72 h; AID 1347075; further: nearly all actives have a fitted effect of over 60% in size
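KB-3-1 cells, DMEM (no phenol red) + 10% FBS; compound by pin transfer, 72 h, 37 °C. Readout: CellTiter-Glo luminescence after 10 min. Data normalized, curve-fitted.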
KCNH2 WT inh = KCNH2 (human, wildtype) channel inhibition | U2OS, BacMam KCNH2, thallium flux FluxOr; stronger effect = lower value | activity change, % at 1.84 µM | actives 0.37% (n = 340,000) | Q12809;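 active means maximum activity change below -70%; inconclusive means maximum activity change between -70% and -50%; inactive means maximum activity change above -50%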
Target sequence (Q12809 whole entry, looked up): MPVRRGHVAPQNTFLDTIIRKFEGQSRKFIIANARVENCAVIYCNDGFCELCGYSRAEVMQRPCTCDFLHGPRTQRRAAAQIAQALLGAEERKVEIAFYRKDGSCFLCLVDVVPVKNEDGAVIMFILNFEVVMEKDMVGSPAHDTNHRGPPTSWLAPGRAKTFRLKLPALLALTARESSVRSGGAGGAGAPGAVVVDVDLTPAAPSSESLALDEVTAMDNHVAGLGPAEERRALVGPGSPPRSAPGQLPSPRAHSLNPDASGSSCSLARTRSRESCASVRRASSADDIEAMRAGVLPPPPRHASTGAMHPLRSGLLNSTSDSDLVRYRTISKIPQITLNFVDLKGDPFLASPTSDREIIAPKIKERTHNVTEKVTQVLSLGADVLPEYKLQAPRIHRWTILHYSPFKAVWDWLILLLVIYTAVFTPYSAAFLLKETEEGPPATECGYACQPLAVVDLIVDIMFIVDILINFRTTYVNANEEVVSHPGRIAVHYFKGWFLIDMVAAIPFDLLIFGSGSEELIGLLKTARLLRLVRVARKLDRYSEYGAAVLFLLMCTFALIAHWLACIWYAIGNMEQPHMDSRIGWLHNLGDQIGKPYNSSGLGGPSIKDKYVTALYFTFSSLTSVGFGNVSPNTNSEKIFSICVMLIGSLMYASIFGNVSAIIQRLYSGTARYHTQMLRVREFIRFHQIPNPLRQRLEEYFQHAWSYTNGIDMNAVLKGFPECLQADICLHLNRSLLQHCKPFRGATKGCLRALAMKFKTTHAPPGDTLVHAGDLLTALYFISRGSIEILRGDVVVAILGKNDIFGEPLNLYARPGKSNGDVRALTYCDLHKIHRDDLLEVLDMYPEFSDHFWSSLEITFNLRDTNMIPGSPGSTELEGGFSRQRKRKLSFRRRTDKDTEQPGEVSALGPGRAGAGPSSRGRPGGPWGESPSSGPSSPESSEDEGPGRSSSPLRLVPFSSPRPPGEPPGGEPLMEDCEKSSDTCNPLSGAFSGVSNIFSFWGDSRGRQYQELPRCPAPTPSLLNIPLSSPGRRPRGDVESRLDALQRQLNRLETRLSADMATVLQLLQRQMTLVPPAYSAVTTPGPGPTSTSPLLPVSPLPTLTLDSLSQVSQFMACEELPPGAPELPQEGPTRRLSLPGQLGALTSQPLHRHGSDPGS
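U2OS cells were transduced with wild-type KCNH2 virus (2.03 x 10^8 / mL) for 4 h at room temperature, then cultured overnight at 37 C. Thallium flux was read with FluxOr dye. Rate constants were normalized to DMSO controls.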
Numbers stand for hits; . = inactive; ? = inconclusive; / = no result given; [ ] = dose if it differs, or a comment. Most compounds without a hit are left out; they make up all but 7.6% or so of the library. Unless noted, the call rests on the fitted dose curve; in most records, active means well fitted curve in the direction sought with a large enough effect; inconclusive means small, poorly fitted or top-dose-only effect, or another doubt; inactive means no such curve, though single readings can be large; an effect the other way counts as inactive or inconclusive.

SMILES	KB-V1 cytotox	KCNH2 3.1 inh	SW480 rerep	MCF10A rerep	KB-3-1 cytotox	KCNH2 WT inh
Cc1cccc(C(=O)Nc2ccc(S(=O)(=O)N3CCC(c4nc5ccccc5s4)CC3)cc2)c1	.	/	/	/	.	/
CCc1nc2ccccc2n1CC(O)COCC1CC=CCC1 (stereo not drawn)	.	.	.	.	.	.
COc1ccc(Cl)cc1NC(=O)N1CCN(c2ccccc2OC)CC1	.	.	.	.	.	.
COc1ccc(C)cc1-n1nnnc1SCC(=O)Nc1cccnc1Cl	13µM	.	.	.	.	.
CCOC(=O)N1CCN(Cc2nc3cc(NC(=O)CC(C)C)ccc3n2CC)CC1	.	.	?	?	?	.
CCOC(=O)c1sc(NC(=O)CSc2nnc(C)s2)c(C(=O)OCC)c1C	1.6µM	.	.	.	.	.
COc1ccc(NC(=O)C2Cc3c(-c4ccccc4Oc4ccccc4)ccnc3O2)cc1 (stereo not drawn)	.	/	/	/	.	/
COc1ccc(NC(=O)CSc2nc3sc(C)c(C)c3c(=O)n2Cc2ccco2)cc1	?	.	?	15µM	.	.
O=C(CSc1ccc([N+](=O)[O-])cc1)NCC1CCCCC1	.	.	.	.	.	.
Cc1occc1C(=O)N/N=C/c1ccc(-c2ccccc2)cc1	13µM	.	.	.	21µM	.
CCN(Cc1cnn(C)c1)C(=O)CC1C(=O)NCCN1Cc1cccc(OC)c1OC (stereo not drawn)	.	.	.	.	.	.
COc1ccc(C)cc1NC(=S)N1CCN(S(C)(=O)=O)CC1	?	.	.	.	.	.
CCc1nn2cc(C(=O)c3cc(C)ccc3O)cnc2c1-c1ccc(F)cc1	?	.	.	18µM	.	.
CSc1ncccc1C(=O)OC(C)C(=O)Nc1cccc(S(=O)(=O)N2CCOCC2)c1 (stereo not drawn)	.	.	.	.	.	-315.1
Cc1oc(-c2ccccc2F)nc1CS(=O)CC(=O)NCc1ccc(F)cc1 (stereo not drawn)	.	.	.	.	.	.
O=C(NCCCN=C1NS(=O)(=O)c2ccccc21)c1ccc(S(=O)(=O)N2CCCCC2)cc1	.	.	?	23.1µM	20.6µM	.
COCCN(C(=O)COC(=O)/C=C/c1ccc(Cl)c(Cl)c1)c1c(N)n(Cc2ccccc2)c(=O)[nH]c1=O	.	.	.	.	.	.
CCCOc1ccc(/C=N/Nc2cc(N3CCOCC3)ncn2)c(O)c1	.	.	?	.	12µM	.
O=C(NCCCc1ccccc1)c1c(O)nc2sccn2c1=O	?	.	?	?	?	.
COc1ccc(-c2csc(=Nc3ccccc3)n2CCO)cc1	7.3µM	.	.	?	12µM	.
CNC(=O)c1ccc(CN(C)C(=O)/C=C/c2ccc(S(=O)(=O)N3CCCCCC3)cc2)cc1	.	.	/	/	.	.
COc1ccc2sc(-c3ccccc3OC)c(-c3ccc(O)cc3)c2c1	.	/	.	16.4µM	.	/
CC(=O)c1cnc2n(c1=O)CCS2	.	.	13µM	.	.	.
CCOc1ccc(N(CC(=O)Nc2ccccc2OC)S(=O)(=O)c2ccccc2)cc1	1µM	.	2.3µM	?	4.6µM	.
CCOc1ccc(CCNC(=O)CN2CCN(Cc3ccc(Cl)cc3)C2=O)cc1OCC	.	/	/	/	.	/
SMILES	KB-V1 cytotox	KCNH2 3.1 inh	SW480 rerep	MCF10A rerep	KB-3-1 cytotox	KCNH2 WT inh
CCCCN(Cc1ccccc1)S(=O)(=O)c1cc(Br)cc2c1N(C(C)=O)C(C)C2 (stereo not drawn)	20.6µM	.	.	.	.	.
CCN(CC)S(=O)(=O)c1ccc(-c2cn3ccccc3n2)cc1	?	.	/	/	.	-100
CCOc1ccc(-c2cn3c(n2)sc2cc(C(=O)NCCCN4CCCCCC4)ccc23)cc1	?	/	/	/	.	/
N=c1c(S(=O)(=O)c2ccccc2)cc2c(=O)n3ccccc3nc2n1Cc1ccco1	.	?	.	.	.	.
Cc1ccc(CN2CCN(Cc3cccn3-c3ccccn3)CC2CCO)cc1 (stereo not drawn)	.	-72.2	.	.	.	-75.5
CNC[C@@H](CC1CCCCC1)NC[C@H](CC(C)C)NCCc1cccc(C(F)(F)F)c1	?	.	?	7.31µM	?	.
CC(C)N1CCC2(CC1)N=C(c1ccc3c(c1)OCO3)CC(c1cc(Cl)ccc1O)N2 (stereo not drawn)	?	.	?	5.8µM	14.6µM	.
CC(=O)Nc1ccc2sccc2c1	.	.	.	?	.	.
COc1cc(OC)cc(C(=O)Nc2nnc(NC(=S)Nc3ccccc3)s2)c1	.	.	.	10.3µM	.	.
Cc1ccc(S(=O)(=O)N2CCCCC2CCNC(=O)C(=O)NCc2cccnc2)cc1 (stereo not drawn)	?	.	16µM	?	8.2µM	.
COc1ccc(-c2nnc(-c3cc4ccccc4oc3=O)o2)cc1	.	.	.	.	.	.
O=C(C#Cc1ccccc1)c1ccccc1	?	.	/	/	.	.
COc1ccc(N2CCC(CNC(=O)Nc3cccc(OC)c3)C2)cc1 (stereo not drawn)	21µM	.	.	?	.	.
CCOC(=O)c1nc2ccc(C)cc2c2c1C1CC(c3c(Cl)cccc31)N2C(=O)OCc1ccccc1 (stereo not drawn)	?	.	/	/	?	.
O=C(O)COc1ccc2c(c1)O/C(=C\c1ccco1)C2=O	?	.	.	.	.	.
CC(=O)C1=C(O)C(=O)N(c2nccs2)C1c1ccccc1 (stereo not drawn)	.	/	.	.	.	.
CC1CCN(C(=S)NCCc2ccccc2)CC1	23µM	.	.	.	.	.
CCN(CC)C(=O)C1=C(C)N(Cc2ccccc2)C(=O)C(CC(=O)NCCCCc2ccccc2)C1 (stereo not drawn)	.	.	/	/	.	.
Cc1ccc(NC(=O)Cn2cc(S(=O)(=O)c3ccc(F)cc3)c(=O)c3cc4c(cc32)OCO4)cc1	.	/	/	/	.	/
COc1cccc(-c2c(C(=O)N/N=C/c3ccco3)nnn2-c2nonc2N)c1	.	.	.	.	.	.
Cc1cccc2cc(CN(Cc3ccccc3)C(=O)c3cccc(F)c3)c(Cl)nc12	18µM	.	3.7µM	?	.	.
COc1cccc(-c2nn(C)c3sc(C(=O)NCc4ccco4)cc23)c1	.	.	.	6.3µM	?	.
CSc1nnc2c3cc(F)ccc3n(Cc3ccccc3)c2n1	?	.	.	.	.	.
C#CCOc1ccc(Br)cc1/C=N/O	.	.	.	.	.	.
COc1ccc(C(=O)c2c3ccc(C(F)(F)F)cc3[n+]([O-])n2CCCC(N)=O)cc1	.	.	.	.	.	.
COc1cccc(C(=O)N2CCCc3ccccc32)c1OC	.	.	/	/	.	.
Cc1cc(C(=O)CSc2nc3ccc(Cl)cc3[nH]2)c(C)n1C	21µM	.	.	.	.	.
Cc1ccc(C(=O)Nc2cccc([N+](=O)[O-])c2)cc1S(=O)(=O)Nc1ccc(C(=O)O)cc1	.	.	.	?	.	.
Cc1cc(CNC[C@H]2O[C@@H](n3ccc(N)nc3=O)[C@H](O)[C@@H]2O)no1	.	.	/	/	.	.
